FLuc counter: qHTS profiling assay for firefly luciferase inhibitor/activator using purifed enzyme and Km concentrations of substrates (counterscreen for miR-21 project); Luciferin 4-monooxygenase (Photinus pyralis), P08659; purified FLuc, Km substrates, luminescence inhibition; Potency, µM (series often up to 57.5 µM), without a hit: at the top dose activity change, negative = inhibition, hits mostly inhibitors; hit rate 6.9% among 360,000;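 also: plate controls were vehicle for no effect and reference inhibitor for full effect; nearly all actives have a fitted effect of over 55% in size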
Target sequence (P08659 whole entry, looked up): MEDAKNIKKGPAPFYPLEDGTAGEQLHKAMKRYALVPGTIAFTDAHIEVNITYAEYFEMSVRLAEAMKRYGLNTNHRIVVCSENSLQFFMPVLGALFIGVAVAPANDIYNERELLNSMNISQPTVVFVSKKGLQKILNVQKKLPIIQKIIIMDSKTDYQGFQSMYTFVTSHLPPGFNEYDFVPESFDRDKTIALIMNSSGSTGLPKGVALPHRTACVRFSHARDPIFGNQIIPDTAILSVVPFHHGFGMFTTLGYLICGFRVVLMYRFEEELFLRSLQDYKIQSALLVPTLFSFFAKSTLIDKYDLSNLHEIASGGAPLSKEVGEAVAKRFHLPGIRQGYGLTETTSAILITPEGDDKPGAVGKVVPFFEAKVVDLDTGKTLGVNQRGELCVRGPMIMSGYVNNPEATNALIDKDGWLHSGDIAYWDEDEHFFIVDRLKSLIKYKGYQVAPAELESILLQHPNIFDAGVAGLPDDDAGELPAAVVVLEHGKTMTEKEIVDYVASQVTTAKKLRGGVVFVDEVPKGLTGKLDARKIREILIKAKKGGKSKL
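Purified P. pyralis luciferase, 10 nM final, with Km-level 10 uM D-luciferin and 10 uM ATP in 50 mM Tris acetate pH 7.5, 10 mM Mg acetate, 0.01% Tween-20, 0.05% BSA; 6-point qHTS titration about 60 µM downward; luminescence read.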
SMN2 splice up: qHTS Assay for Enhancers of SMN2 Splice Variant Expression; Potency, µM (titrated, usually from 46.1 µM), for inactives: at the top dose activity change, positive = activation, usual class: activators; HEK293 SMN2-luciferase splicing reporter, luminescence, 30-36 h; hit rate 2.8% among 210,000; AID 1458, 2008; also: % of control where 0% means no effect; nearly all actives have a fitted effect of over 55% in size
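HEK293 cells carry an SMN2 minigene-luciferase reporter in which exon 7 inclusion puts luciferase in frame. Cells were seeded at 2000 cells/well, attached for 10-12 hours, then exposed to compounds for 30-36 hours at 37C before ONE-Glo luminescence.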
Rab9 prom act: qHTS Assay for Rab9 Promoter Activators | Potency, µM (series often up to 9.22 µM), for the others: at the highest dose activation, negative = inhibition, usual class: activators | hit rate 2.8% among 320,000 | AID 485297, 2010 | Huh7 Rab9 promoter-luciferase reporter, luminescence, 24 h; also: % of control where 0% means no effect; nearly all actives have a fitted effect of over 60% in size
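Luminescence read-out: Huh7 cells stably expressing Rab9-luciferase, treated 24 h with compound at 37 °C, then lysed with luciferase reagent for 10 min at ambient before reading.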
NPC1 promoter act: qHTS Assay for NPC1 Promoter Activators; Huh7 NPC1 promoter luciferase reporter, 24 h; Potency, µM (doses to about 9.22 µM), for the others: at the top dose activation, hits mostly activators; hit rate 2.4% among 320,000; AID 485313, 2010; also: % of control where 0% means no effect; nearly all actives have a fitted effect of over 60% in size
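Cells: Huh7 expressing luciferase under the NPC1 promoter, 1500/well. Seeded 2 h, compound added, incubated 24 h at 37 °C. Luciferase reagent, 10 min ambient, then luminescence.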
ELG1 genotoxic: qHTS screen for small molecules that induce genotoxicity in human embryonic kidney (HEK293T) cells expressing luciferase-tagged ELG1; HEK293T ELG1-luciferase reporter, luminescence, 16 h; Potency, µM (doses to about 46 µM), inactives show at the top dose activity change, positive = activation, actives largely listed as activators; hit rate 1.3% among 330,000; AID 504466, 2011; also: % of control where 0% means no effect; nearly all actives have a fitted effect of over 60% in size
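ELG1-luciferase HEK293T cells, 2,000/well; compound pinned in; 16 hr, 37 °C, 5% CO2; ONE-Glo, 30 min RT; luminescence on CCD imager.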
Luc counter: Counterscreen for Luciferase (Kinase-Glo TM) Inhibition. Luciferin 4-monooxygenase (Photuris pensylvanica), Q27757. Kinase-Glo luciferase, ATP luminescence, 8 min. Potency, µM (titrated, usually from 38.3 µM), for the others: top-dose activity change, negative = inhibition, hits mostly inhibitors. hit rate 0.28% among 200,000. AID 1379, 2008; also: % is scaled to controls: 0 for no effect and ±100 for the full control effect; nearly all actives have a fitted effect of over 60% in size
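Luminescence was the read-out, taken after 8-minute incubation at ambient temperature. Luciferase turned over luciferin with 10 uM ATP in imidazole pH 7.2 buffer containing KCl, MgCl2, Tween 20 and BSA.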
* hit, by the source's call; ? = inconclusive; · = not tested or not shown; [ ] = another dose, or the depositor's remark. Shown are actives, neighbours in structure and some others; about 7.5% of the full set was active somewhere. Calls follow the shape of the dose curve; as a rule, active = well fitted curve in the direction sought with a large enough effect; inconclusive = small, poorly fitted or top-dose-only effect, or another doubt; inactive = no such curve, though single readings can be large; an effect the other way counts as inactive or inconclusive. Potency is read from the fitted curve at half-maximal effect.

SMILES | FLuc counter | SMN2 splice up | Rab9 prom act | NPC1 promoter act | ELG1 genotoxic | Luc counter
COc1cc(OC)cc(C(=O)Nc2ccccc2-c2nc3ccccc3s2)c1 | -4% | -13% | · | · | · | ·
COc1ccc(C(=O)NCCSC2CCCCC2)cc1 | 13µM* | 16µM* | ? | ? | ? | -1%
CC(C)(C)c1ccc(/C=N/N2CCN(c3ccccn3)CC2)cc1 | -7% | · | -5% | -4% | -5% | ·
COc1ccc(C(=S)Nc2ccc(N(C)C)cc2)cc1 | 1.5µM* | 11µM* | 2.8µM* | 3.2µM* | ? | -6%
Cc1ccc(/C=C/C(=O)N2CCc3ccccc32)o1 | 1.9µM* | · | 2.5µM* | 2.8µM* | 8.2µM* | -18%
CC(=O)c1cccc(NS(=O)(=O)c2ccc(NC(=O)N3CCCCC3)cc2)c1 | 0% | · | -24% | -26% | 0% | ·
Cc1nn2cc(-c3ccc(N)cc3)nc2s1 | 11µM* | 13µM* | 1µM* | 1µM* | ? | -17%
CCc1cccc(NC(=O)Nc2cccs2)c1 | 8.5µM* | 13µM* | 2.8µM* | ? | ? | -2%
Cc1ccc(NC(=O)C2COc3ccccc3O2)c(C)c1 (stereo not given) | ? | · | 4% | 27% | 11% | ·
Cn1cccc1C(NC(=O)c1ccccc1)C(Cl)(Cl)Cl (stereo not given) | -1% | · | 3% | 3% | -4% | ·
COc1ccc(CCNC(=S)Nc2ccc(S(=O)(=O)Nc3ncccn3)cc2)cc1OC | 0% | · | 13% | 1% | 1% | ·
Cc1ccc(-c2[nH]ncc2CN2CCN(C(=O)c3cccs3)CC2)cc1C | -1% | · | -2% | -1% | -2% | ·
Cc1ccc(/C(N)=N/OC(=O)c2cccc(F)c2)cc1 | 3µM* | · | 16% | 14% | ? | ·
COc1ccc(S(=O)(=O)N2CC(O)CC2C(=O)Nc2cccnc2)cc1 (stereo not given) | 1% | · | 1% | -4% | 0% | ·
CCCc1c(C(=O)N/N=C/C(C)=C/c2ccco2)nnn1-c1nonc1N | -18% | · | 0% | 4% | 1% | ·
CC1=NN(C(N)=S)C(=O)C1N=Nc1ccc([N+](=O)[O-])cc1 (stereo not given) | 3.4µM* | · | ? | ? | ? | ·
O=C(OCC(=O)c1ccc[nH]1)c1ccc2ccccc2n1 | ? | 6% | -5% | -1% | 5% | -1%
COc1ccc(C(=O)Nn2c(SCC(=O)NC3CCCCC3)nc3ccccc3c2=O)cc1 | 1.9µM* | 29% | 4µM* | 3.5µM* | ? | 14µM*
Cc1ccc(CSc2nc3cccnc3n2Cc2ccc(C(=O)NCCc3ccccc3)cc2)cc1 | 0.48µM* | · | · | · | · | ·
CCOc1ccc2nc(SCC(=O)N(C)C3CCS(=O)(=O)C3)[nH]c2c1 (stereo not given) | -13% | · | 14% | -3% | 2% | ·
CC(=O)Nc1ccc(Nc2nc(-c3sc(NC(C)=O)nc3C)cs2)cc1 | ? | · | -3% | -12% | -10% | ·
CCOC(=O)C1CCN(C(=O)Cn2ncc3c4ccccc4n(C)c3c2=O)CC1 | -11% | -5% | · | · | · | ·
COC(=O)c1ccc(OCC(=O)c2ccc(C)c(C)c2)cc1 | ? | 19% | 22% | 26% | 3% | 2%
O=C(O)c1cccc(NC2=C(Cl)C(=O)c3ccccc3C2=O)c1 | 17µM* | 4% | ? | 25% | -24% | -8%
O=C(COc1ccc(Cl)cc1)N1CCCCCCC1 | -16% | · | 19% | 17% | 1% | ·
SMILES | FLuc counter | SMN2 splice up | Rab9 prom act | NPC1 promoter act | ELG1 genotoxic | Luc counter
CCOC(=O)/C=C/C(=O)N1CCc2ccccc21 | 11µM* | -6% | 4% | 0% | 1% | -16%
Fc1ccc(Cc2cn3cc(-c4ccc(F)cc4)nc3s2)cc1 | 0.3µM* | 3.2µM* | · | · | · | ·
O=C(Nc1ccccc1)c1cccnc1N1CCCC1 | 0% | -10% | -4% | 5% | 1% | -1%
COc1cccc(C(=O)CSc2nnc(-c3cc(OC)cc(OC)c3)o2)c1 | 1% | 1% | -5% | -5% | 1% | -3%
O=C(O)c1ccc2c(c1)C(=O)N(CCc1ccccc1)C2=O | -3% | · | 3% | 3% | 0% | ·
CCCC(=O)Nc1nnc(SCC(=O)NCc2ccc3c(c2)OCO3)s1 | -4% | 10% | -2% | -1% | 1% | -1%
CCOC(=O)c1ccccc1NC(=O)CSc1nnc(Cc2cccn2C)n1-c1ccc(F)cc1 | 1% | -15% | 3.2µM* | 1% | -4% | 2%
Cc1ccc(-c2nnc(COC(=O)c3cccs3)o2)cc1 | 6.7µM* | · | 21% | ? | ? | ·
O=C(Nc1ccccc1N1CCCC1)c1cc2ccccc2o1 | 7.6µM* | 22µM* | 29% | ? | 1% | -18%
O=C(NC(=S)Nc1ccccc1Cl)c1csnn1 | 13µM* | 7% | 3% | 5% | 2% | -2%
NC(=O)c1ccccc1NC(=O)c1ccccc1Cl | -17% | · | 2% | 2% | 5% | ·
Cc1ncoc1C(=O)Nc1ccccc1-c1ccccc1 | 0% | 2% | -6% | -4% | 2% | 2%
CC1CCCN(C(=O)C2CCN(S(=O)(=O)c3ccccc3)CC2)C1 (stereo not given) | · | · | · | · | 1% | ·
CCc1cccc(NC(=O)CCc2c(C)nn(-c3ccc(N4CCCCC4)nn3)c2C)c1 | 11µM* | · | ? | 24% | 14% | ·
CCOC(=O)c1cnc(SCC(=O)c2ccc3c(c2)OCCO3)nc1N | 21µM* | 14% | ? | 0% | 4% | 21%
COc1ccc(N=Cc2nc(-c3ccccc3)oc2OC(C)=O)cc1 | -10% | · | 2% | 2% | 0% | ·
O=c1c2sc3ccccc3c2n(Cc2ccccc2)c(=O)n1CCc1ccccc1 | -6% | 3% | · | · | · | ·

Source: PubChem BioAssay
